For some of these results: Entries with a potency or affinity are not part of this list.

Our source for the Percent Effect values is ChEMBL document CHEMBL3988442, “University of Dundee, Small-Polar-MMV Screening Library” (2021).

Holding throughout (design): scale not given: direction of the effect not stated beside the values
For experiment [1], the target named is Protein translocase subunit SecA (Escherichia coli (strain K12)) (UniProt P10408). In words: Assay to Identify E. coli SecA ATPase Inhibitors. As to conditions: 30 µM. In kind it is functional.
Experiment [2] concerns the target T1, Ubiquitin-activating enzyme e1, putative (Leishmania donovani (strain BPK282A1)) (UniProt E9BSI1).
T1 sequence (whole entry): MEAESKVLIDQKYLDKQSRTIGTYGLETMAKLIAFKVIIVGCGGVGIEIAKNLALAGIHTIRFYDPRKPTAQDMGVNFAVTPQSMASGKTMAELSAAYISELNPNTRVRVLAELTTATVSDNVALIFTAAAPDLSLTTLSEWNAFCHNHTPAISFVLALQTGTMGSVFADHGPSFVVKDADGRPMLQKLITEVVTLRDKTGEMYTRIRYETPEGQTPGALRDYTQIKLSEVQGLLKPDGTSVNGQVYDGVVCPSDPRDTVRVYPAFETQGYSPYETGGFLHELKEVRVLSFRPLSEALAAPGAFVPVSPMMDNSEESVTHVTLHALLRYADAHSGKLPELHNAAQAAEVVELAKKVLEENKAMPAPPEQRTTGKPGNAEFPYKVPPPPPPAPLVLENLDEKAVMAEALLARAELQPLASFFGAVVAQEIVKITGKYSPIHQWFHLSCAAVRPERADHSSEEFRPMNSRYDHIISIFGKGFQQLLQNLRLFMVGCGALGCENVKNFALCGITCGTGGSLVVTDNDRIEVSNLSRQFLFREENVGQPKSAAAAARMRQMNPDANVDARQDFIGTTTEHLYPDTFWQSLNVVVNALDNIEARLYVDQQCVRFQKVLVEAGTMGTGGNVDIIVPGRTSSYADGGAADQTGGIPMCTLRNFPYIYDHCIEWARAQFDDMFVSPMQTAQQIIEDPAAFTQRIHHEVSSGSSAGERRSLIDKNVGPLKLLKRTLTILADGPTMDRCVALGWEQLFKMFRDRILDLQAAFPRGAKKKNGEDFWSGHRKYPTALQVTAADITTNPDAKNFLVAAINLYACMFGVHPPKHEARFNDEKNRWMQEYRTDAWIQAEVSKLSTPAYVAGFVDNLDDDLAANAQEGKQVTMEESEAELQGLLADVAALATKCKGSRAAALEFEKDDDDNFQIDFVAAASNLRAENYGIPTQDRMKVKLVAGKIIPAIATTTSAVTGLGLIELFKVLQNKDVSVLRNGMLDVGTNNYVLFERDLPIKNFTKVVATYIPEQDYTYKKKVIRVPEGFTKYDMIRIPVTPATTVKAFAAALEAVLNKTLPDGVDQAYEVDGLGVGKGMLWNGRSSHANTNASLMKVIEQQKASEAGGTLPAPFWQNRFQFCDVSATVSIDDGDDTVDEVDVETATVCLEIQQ
As to the kind of experiment: Leishmania donovani Ubiquitin Activating Enzyme (LdE1). As to conditions: 30 µM. It is filed as functional.

Experiment [3] concerns the target AMP-activated protein kinase, AMPK (Homo sapiens) (UniProt P54646+O43741+P54619+Q9UGJ0+Q9Y478+Q13131+Q9UGI9). In words: AMP-dependent Kinase enzyme assay. An in vitro enzyme assay that detects ADP turnover that is directly proportional to AMPK activity. This uses naive AMPK that is activated during the assay with MK-8722. In kind it is functional. The following applies: 30 µM.

The target of experiment [4] is Sialic acid-binding Ig-like lectin 9 (Homo sapiens) (UniProt Q9Y336). In words: Hs-Siglec9 ALPHAscreen SOP 20170721. As to conditions: 10 µM.
A further experiment has as its system Trypanosoma cruzi. In words: Trypanosoma cruzi phosphomannomutase and mannose-1-phosphate guanylyltransferase assay. In kind it is functional. As to conditions: 10 µM.
The target of experiment [5] is T2, Arginase-2, mitochondrial (Homo sapiens) (UniProt P78540).
T2 sequence (whole entry): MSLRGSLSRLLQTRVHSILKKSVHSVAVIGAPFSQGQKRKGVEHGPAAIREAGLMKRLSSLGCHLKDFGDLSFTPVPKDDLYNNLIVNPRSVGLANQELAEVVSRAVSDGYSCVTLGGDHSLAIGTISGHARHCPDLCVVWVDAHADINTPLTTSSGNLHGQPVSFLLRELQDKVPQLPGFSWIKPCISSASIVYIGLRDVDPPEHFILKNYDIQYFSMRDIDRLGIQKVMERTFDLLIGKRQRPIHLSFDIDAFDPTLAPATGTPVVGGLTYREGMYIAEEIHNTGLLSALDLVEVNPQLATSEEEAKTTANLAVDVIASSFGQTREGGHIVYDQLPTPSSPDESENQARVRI
In words: in vitro enzyme assay to detect the production of urea directly proportional to the activity of Arginase II. Note: in the data most compounds retested in dose-response had high values. In kind it is functional. As to conditions: 33.3 µM.

The target in experiment [6] is T3, Proteasome subunit beta (Trypanosoma cruzi) (UniProt O96673).
T3 sequence (whole entry): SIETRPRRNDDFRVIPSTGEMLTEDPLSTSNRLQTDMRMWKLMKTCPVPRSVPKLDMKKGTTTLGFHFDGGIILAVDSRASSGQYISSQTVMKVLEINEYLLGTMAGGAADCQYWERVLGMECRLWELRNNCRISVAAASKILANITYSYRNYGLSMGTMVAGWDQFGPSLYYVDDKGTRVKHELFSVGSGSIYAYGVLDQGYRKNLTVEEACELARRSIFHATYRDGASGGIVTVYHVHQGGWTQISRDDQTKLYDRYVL
In words: Trypanosoma cruzi proteasome chymotrypsin-like activity (TcProtChymo) assay. Note: in the data most compounds retested in dose-response had high values. As to conditions: 9.37 µM. In kind it is functional.

For a further experiment, the species on record is Homo sapiens. In words: To identify inhibition of the IFN signalling (Jak-Stat) pathway via expression of an eGFP reporter gene under the control of an IFN-stimulated response element (ISRE) containing MxA promoter. In kind it is functional. As to conditions: 30 µM. In general terms: A reporter such as luciferase makes a cellular process visible.

Experiment [7] deals with T4, Tyrosyl-tRNA synthetase, putative (Trypanosoma cruzi (strain CL Brener)) (UniProt Q4DSP6).
T4 sequence (whole entry): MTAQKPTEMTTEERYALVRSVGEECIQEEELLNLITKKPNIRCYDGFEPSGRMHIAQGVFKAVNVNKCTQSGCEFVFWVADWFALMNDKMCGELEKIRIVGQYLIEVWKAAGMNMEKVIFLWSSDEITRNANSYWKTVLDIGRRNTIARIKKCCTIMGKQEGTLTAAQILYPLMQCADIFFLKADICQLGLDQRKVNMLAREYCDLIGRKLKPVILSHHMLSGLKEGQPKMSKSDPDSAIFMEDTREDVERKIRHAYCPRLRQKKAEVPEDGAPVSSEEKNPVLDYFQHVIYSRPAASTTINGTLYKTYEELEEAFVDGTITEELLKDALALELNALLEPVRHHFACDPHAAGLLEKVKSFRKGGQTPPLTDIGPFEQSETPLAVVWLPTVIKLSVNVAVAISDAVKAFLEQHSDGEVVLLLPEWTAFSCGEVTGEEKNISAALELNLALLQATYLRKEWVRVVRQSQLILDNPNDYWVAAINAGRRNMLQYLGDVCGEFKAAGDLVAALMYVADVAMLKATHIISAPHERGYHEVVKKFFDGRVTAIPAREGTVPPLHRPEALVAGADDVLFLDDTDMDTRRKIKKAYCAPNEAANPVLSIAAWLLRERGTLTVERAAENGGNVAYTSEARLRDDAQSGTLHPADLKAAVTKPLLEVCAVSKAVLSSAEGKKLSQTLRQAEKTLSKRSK
In words: Trypanosoma cruzi tyrosyl tRNA synthetase (TcYRS) _High Tyrosine SOP. Note: in the data most compounds retested in dose-response had high values. In kind it is functional. As to conditions: 30 µM.

Experiment [8] has as its target T4, Tyrosyl-tRNA synthetase, putative (Trypanosoma cruzi (strain CL Brener)). As to the kind of experiment: Trypanosoma cruzi tyrosyl tRNA synthetase (TcYRS) SOP. As to conditions: 30 µM. In kind it is functional.
Experiment [9] has as its target Chromo domain-containing protein 1 (Saccharomyces cerevisiae (strain ATCC 204508 / S288c) (Baker's yeast)) (UniProt P32657). As to the kind of experiment: ScCHD-1 Enzyme Inhibition Assay. Note: in the data most compounds retested in dose-response had high values. It is filed as functional. The following applies: 30 µM.

Chain of Sialic acid-binding Ig-like lectin 9 (Homo sapiens) (Q9Y336 whole entry): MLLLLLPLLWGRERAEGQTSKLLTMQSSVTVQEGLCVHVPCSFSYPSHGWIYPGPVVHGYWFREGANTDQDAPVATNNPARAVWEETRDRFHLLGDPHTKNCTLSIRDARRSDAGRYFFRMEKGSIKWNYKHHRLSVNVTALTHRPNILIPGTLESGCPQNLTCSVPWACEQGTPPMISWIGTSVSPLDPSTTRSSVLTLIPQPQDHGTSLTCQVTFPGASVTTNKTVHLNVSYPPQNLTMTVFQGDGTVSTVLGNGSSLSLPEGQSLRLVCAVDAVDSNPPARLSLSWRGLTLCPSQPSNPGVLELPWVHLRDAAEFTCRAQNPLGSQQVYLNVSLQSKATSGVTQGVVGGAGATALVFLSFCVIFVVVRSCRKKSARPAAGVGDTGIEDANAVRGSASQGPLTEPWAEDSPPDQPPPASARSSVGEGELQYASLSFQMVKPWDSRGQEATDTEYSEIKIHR
Chain of Protein translocase subunit SecA (Escherichia coli (strain K12)) (P10408 whole entry): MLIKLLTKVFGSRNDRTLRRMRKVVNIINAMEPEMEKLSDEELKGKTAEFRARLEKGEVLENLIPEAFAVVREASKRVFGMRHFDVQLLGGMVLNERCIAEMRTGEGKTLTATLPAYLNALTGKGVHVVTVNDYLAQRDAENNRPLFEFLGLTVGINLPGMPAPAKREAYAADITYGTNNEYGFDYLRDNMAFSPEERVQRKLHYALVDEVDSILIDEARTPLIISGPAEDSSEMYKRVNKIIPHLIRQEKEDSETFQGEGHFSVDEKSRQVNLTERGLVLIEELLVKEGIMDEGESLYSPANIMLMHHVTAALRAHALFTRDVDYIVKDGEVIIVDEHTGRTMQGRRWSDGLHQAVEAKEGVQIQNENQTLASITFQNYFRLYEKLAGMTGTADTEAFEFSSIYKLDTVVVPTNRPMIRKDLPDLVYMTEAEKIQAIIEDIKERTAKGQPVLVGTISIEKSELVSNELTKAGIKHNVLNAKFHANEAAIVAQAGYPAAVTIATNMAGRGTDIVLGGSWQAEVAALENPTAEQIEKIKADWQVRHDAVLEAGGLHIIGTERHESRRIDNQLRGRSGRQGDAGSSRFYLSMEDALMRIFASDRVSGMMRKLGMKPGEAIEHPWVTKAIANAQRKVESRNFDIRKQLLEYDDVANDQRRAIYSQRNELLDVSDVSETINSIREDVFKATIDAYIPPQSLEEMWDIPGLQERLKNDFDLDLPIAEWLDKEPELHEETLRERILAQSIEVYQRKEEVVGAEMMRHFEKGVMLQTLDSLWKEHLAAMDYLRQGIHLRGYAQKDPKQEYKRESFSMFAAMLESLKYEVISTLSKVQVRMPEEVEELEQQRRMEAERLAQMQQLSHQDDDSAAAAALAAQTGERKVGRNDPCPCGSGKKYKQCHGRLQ
Chain of Chromo domain-containing protein 1 (Saccharomyces cerevisiae (strain ATCC 204508 / S288c) (Baker's yeast)) (P32657 whole entry, the tested form may be a part): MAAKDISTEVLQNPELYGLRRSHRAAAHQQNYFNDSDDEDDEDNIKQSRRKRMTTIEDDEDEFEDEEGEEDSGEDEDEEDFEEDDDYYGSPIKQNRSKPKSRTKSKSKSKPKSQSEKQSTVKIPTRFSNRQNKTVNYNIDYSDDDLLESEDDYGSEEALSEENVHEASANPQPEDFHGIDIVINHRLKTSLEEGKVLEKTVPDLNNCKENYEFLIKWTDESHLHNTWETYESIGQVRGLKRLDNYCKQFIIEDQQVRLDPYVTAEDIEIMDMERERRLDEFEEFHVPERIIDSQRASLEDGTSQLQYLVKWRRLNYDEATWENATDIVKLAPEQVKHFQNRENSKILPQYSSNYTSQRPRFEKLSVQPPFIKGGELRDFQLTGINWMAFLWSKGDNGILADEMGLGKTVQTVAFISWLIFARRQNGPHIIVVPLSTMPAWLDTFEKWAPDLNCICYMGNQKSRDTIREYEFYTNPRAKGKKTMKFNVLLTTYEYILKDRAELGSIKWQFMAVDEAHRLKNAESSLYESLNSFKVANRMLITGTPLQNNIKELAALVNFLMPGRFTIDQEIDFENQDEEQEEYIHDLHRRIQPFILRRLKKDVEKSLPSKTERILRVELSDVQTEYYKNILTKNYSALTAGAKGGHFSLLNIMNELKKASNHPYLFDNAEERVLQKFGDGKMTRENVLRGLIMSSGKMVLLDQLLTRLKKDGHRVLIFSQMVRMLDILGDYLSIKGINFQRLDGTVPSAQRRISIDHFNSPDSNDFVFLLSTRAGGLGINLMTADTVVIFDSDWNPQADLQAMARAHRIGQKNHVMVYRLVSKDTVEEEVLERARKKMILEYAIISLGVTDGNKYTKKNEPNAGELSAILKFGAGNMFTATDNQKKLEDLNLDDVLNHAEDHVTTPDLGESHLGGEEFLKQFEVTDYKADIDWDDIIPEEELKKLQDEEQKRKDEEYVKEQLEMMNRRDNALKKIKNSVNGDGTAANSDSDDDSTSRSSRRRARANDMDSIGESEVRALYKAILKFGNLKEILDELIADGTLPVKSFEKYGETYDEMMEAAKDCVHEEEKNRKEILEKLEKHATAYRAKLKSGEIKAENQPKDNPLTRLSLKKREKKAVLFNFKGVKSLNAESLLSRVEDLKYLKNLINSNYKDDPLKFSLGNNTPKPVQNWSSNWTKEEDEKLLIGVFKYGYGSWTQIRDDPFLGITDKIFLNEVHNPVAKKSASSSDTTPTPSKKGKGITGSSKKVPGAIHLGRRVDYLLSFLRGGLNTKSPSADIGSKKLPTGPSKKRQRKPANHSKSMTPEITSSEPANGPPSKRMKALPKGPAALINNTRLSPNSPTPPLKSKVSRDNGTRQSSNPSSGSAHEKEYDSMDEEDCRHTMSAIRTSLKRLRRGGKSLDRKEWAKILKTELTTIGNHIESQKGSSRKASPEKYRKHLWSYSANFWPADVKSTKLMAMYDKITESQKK

Turning to `CCc1nnc2n1CCN(C(=O)c1cc(Br)c[nH]1)C2`, the Percent Effect in experiment [1] was -5.48%; in experiment [2] it was 23.4%; in experiment [3], -0.82%; in experiment [4], 9.55%; with Trypanosoma cruzi, 8.05%; in experiment [5], -1.78%. In addition, the Percent Effect is 13% in [6]; -20.8% in the experiment filed under Homo sapiens; 9.71% in [7]; 19.5% in experiment [8]; -10.3% in experiment [9].
Take `CCN(CC)c1ccc(-c2nc(-c3cccc(OC)c3OC)no2)cn1`: the Percent Effect was -3.58% in experiment [1]; 8% in [2]; -0.0158% in [3]; 12.2% in experiment [4]; 6.52% in the experiment on Trypanosoma cruzi; 17.2% in experiment [5]. Further, the Percent Effect in [6] was 0.349%; in the experiment filed under Homo sapiens, 10.7%; in experiment [7], 1.64%; in experiment [8], -8.64%; in [9], -2.98%.
Consider `Cc1cc(=O)[nH]c(NCCNC(=O)C(c2ccc(F)cc2)N(C)C)n1` (stereo unspecified), for which the Percent Effect in [1] was 4.65%; in [2], 11%; in experiment [3], 0.926%; in [4], 2.46%; in the experiment on Trypanosoma cruzi, -9.72%; in experiment [5], -10.8%. The Percent Effect is 17.4% in experiment [6]; 21.7% in the experiment filed under Homo sapiens; 8.33% in experiment [7]; 16.1% in experiment [8]; -5.31% in experiment [9].
`CCOc1ncccc1C(=O)N1CCCCC1c1nccs1` (stereo unspecified): the Percent Effect in [1] was -4.08%; in experiment [2] it was 2.7%; in experiment [3] it was -17.5%; in experiment [4] it was 15.7%; in the experiment with Trypanosoma cruzi, 2.55%; in experiment [5], -7.62%. For the same molecule, the Percent Effect in experiment [6] was -2.7%; in the experiment filed under Homo sapiens, 10.1%; in [7], 4.43%; in [8], 11.1%; in [9], -9.25%.
For `Cn1cnc2c1CCN(CCCOc1ccc(C#N)cc1)C2`, the Percent Effect in experiment [1] is -7.51%; in experiment [2] it was 2.53%; in experiment [3], -0.357%; in experiment [4], -0.18%; with Trypanosoma cruzi it was -2.93%; in [5], -1.14%. Also, the Percent Effect is 5.98% in [6]; 20.4% in the experiment filed under Homo sapiens; -0.493% in [7]; -1.27% in [8]; -3.4% in experiment [9].
As to `CSCCCN1CC[C@@H](NC(=O)c2cnccn2)[C@H](O)C1`, the Percent Effect is -3.48% in experiment [1]; 5.41% in [2]; -0.599% in [3]; 6.12% in [4]; 3.09% in the experiment with Trypanosoma cruzi; -1.43% in experiment [5]. The Percent Effect in experiment [6] came out at 11.6%; in the experiment filed under Homo sapiens, 5.1%; in experiment [7] it was 8.99%; in experiment [8], 19.5%; in experiment [9] it was 1.39%.
For `CCc1nccn1C1CCCN(C(=O)c2cn3cccnc3n2)C1` (stereo unspecified), the Percent Effect in [1] was -1.83%; in [2], 2.7%; in experiment [3] it was -8.93%; in experiment [4] it was 1.79%; in the experiment with Trypanosoma cruzi it was -2.17%; in experiment [5] it was 2.81%. The Percent Effect is -3.96% in experiment [6]; -7.1% in the experiment filed under Homo sapiens; 1.48% in [7]; -1.24% in experiment [8]; 1.22% in [9].
`COCCN1CC[C@@H](O)[C@@H]1Cc1ccccc1`: the Percent Effect was 1.28% in experiment [1]; 6.67% in [2]; 2.24% in experiment [3]; 0.614% in [4]; -10.4% in the experiment on Trypanosoma cruzi; -8.63% in experiment [5]. Moreover, the Percent Effect in [6] was 10.7%; in the experiment listed under Homo sapiens, -7.47%; in [7], 2.12%; in experiment [8] it was 0%; in experiment [9] it was -7.73%.
With `CSc1nccn1-c1cccc(C(=O)NCC2CC2)c1`, the Percent Effect in experiment [1] is -4.93%; in [2], 7.89%; in [3], 0.0421%; in experiment [4], 2.24%; with Trypanosoma cruzi it was 6.82%; in [5], -1.44%. The Percent Effect in experiment [6] worked out at 3.13%; in the experiment filed under Homo sapiens, 2.37%; in [7], 5.42%; in experiment [8] it was 13.6%; in experiment [9], 2.32%.
In the case of `COc1ccc(CN2CCn3cc(CN4CCN(C)CC4)nc3C2)cc1`, the Percent Effect in experiment [1] is -4.41%; in [2] it was 8.11%; in [3], 4.53%; in [4] it was -5.52%; with Trypanosoma cruzi it was -2.83%; in experiment [5] it was 4.78%. For the same molecule, the Percent Effect in experiment [6] was 18.4%; in the experiment filed under Homo sapiens it was -7.72%; in experiment [7], -2.16%; in experiment [8] it was 5.13%; in experiment [9], 3.23%.
Regarding `CCc1nc(NS(=O)(=O)c2cc(C)ccc2F)no1`, the Percent Effect is -0.155% in [1]; 0% in experiment [2]; -9.72% in experiment [3]; 8.2% in experiment [4]; 6.13% in the experiment on Trypanosoma cruzi; 15.1% in experiment [5]. Moreover, the Percent Effect in experiment [6] is 3.84%; in the experiment filed under Homo sapiens, 1.84%; in experiment [7], 2.73%; in experiment [8], 6.17%; in experiment [9] it was -2.85%.
